# Screening data (PubChem BioAssay)
# NIH3T3 tox: Cytotoxic Profiling in NIH 3T3 Cell Line of Diverse Libraries Using Quantitative High-Throughput Screening | NIH 3T3 viability, CellTiter-Glo ATP luminescence, 48-72 h | Potency, µM (highest dose often 96.7 µM), usual class: inhibitors | hit rate 4.3% among 94,000; also: nearly all actives have a fitted effect of over 55% in size
#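 First NIH 3T3 cells are plated at 400 cells/well; next compound is pinned in; then plates incubate 48 or 72 hr at 37 °C; finally CellTiter-Glo is added and luminescence read after 10 min.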
# HEK293 tox: Cytotoxic Profiling in HEK 293 Cell Line of Diverse Libraries Using Quantitative High-Throughput Screening; HEK 293 viability, ATP luminescence (CellTiter-Glo), 48-72 h; hit rate 6.6% among 94,000; Potency, µM (top dose mostly 115 µM), most hits filed as inhibitors; also: nearly all actives have a fitted effect of over 60% in size
#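 Pintool-delivered compounds were incubated with HEK 293 cells (250 cells/well) at 37 degree Celsius for 48 or 72 hr. ATP-dependent luminescence (CellTiter-Glo) then reported remaining viable cells.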
# NPR1 antag: Natriuretic polypeptide receptor (hNpr1) antagonism - Primary qHTS; HEK293 hNpr1 GloSensor cGMP, ANP-stimulated luminescence; hit rate 1.6% among 76,000; Potency, µM (highest dose often 46.3 µM), hits mostly inhibitors; AID 1347048, 2019; Atrial natriuretic peptide receptor 1 (Homo sapiens), P16066; calls by dose curve; also: nearly all actives have a fitted effect of over 60% in size
#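 HEK293 cells stably expressing human Npr1 and cGMP GloSensor pGS-40F, loaded 2 h with 2% GloSensor reagent, given compound 30 min at room temperature. Luminescence read before and 20 min after 0.1 nM hNppA.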
# Luciferase inh: Firefly luciferase inhibition profiling of diverse chemical library using quantitative high-throughput screening; purified P. pyralis luciferase, luminescence, biochemical; Potency, µM (titrated, usually from 115 µM), most hits filed as inhibitors; hit rate 2.5% among 76,000; AID 1347043, 2019; also: nearly all actives have a fitted effect of over 65% in size
# Target sequence (P08659 whole entry, looked up): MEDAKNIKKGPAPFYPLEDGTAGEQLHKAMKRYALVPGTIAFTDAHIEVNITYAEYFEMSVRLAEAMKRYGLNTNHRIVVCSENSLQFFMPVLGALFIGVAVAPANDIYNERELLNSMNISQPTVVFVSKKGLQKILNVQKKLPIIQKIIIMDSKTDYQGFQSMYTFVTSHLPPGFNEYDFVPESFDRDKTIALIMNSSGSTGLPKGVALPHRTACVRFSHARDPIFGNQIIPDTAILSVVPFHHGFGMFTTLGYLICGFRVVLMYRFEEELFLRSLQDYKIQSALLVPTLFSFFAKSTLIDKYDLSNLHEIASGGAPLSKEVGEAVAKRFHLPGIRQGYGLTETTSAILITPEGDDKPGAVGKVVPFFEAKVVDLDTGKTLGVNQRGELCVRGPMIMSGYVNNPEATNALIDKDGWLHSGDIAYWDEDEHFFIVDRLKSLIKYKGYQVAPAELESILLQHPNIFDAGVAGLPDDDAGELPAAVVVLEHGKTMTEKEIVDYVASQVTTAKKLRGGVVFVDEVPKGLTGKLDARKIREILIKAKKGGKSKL
#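 FLuc 10nM, D-luciferin 10uM, ATP 10uM, Mg acetate 10mM, Tris acetate pH 7.5, Tween/BSA; cpd qHTS; enzyme added last; CCD luminescence.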
# NPR1 antag cnf: Natriuretic polypeptide receptor (hNpr1) antagonism - Confirmation | shares compounds with NPR1 antag | hit rate 76% among 1,400 | HEK293 hNpr1 cGMP GloSensor luminescence, ANP-stimulated | Potency, µM (highest dose often 57.6 µM), most hits filed as inhibitors; calls by dose curve; also: nearly all actives have a fitted effect of over 70% in size
# NPR2 antag: Natriuretic polypeptide receptor (hNpr2) antagonism - Subtype selectivity assay; Potency, µM (titrated, usually from 57.6 µM), actives largely listed as inhibitors; HEK293 hNpr2 GloSensor cGMP luminescence, CNP-stimulated; hit rate 67% among 1,400; shares compounds with NPR1 antag; calls by dose curve; also: nearly all actives have a fitted effect of over 70% in size
# FLuc inh counter: Natriuretic polypeptide receptor (hNpr1) antagonism - Confirmation firefly luciferase (FLuc) inhibition counterscreen; shares compounds with NPR1 antag; purified FLuc enzyme, luminescence, Km substrate; Potency, µM (top dose mostly 57.6 µM), most hits filed as inhibitors; hit rate 0.7% among 1,400; AID 1347047, 2019
# GloSensor cGMP: Natriuretic polypeptide receptor (hNpr1) antagonism - Counterscreen GloSensor control cell line | shares compounds with NPR1 antag | HEK293 GloSensor cGMP, SNP-stimulated, luminescence | Potency, µM (doses to about 57.6 µM), actives largely listed as inhibitors | hit rate 69% among 1,400 | AID 1347051, 2019; calls by dose curve; also: nearly all actives have a fitted effect of over 70% in size
# Hits are given with their value; i = inactive; ? = inconclusive; nt = no result shown. Rows were chosen to be rich in hits. Some 11% of all compounds tested hit in one or more screens of this group. Unless noted, calls follow the shape of the dose curve; as a rule, active = well fitted curve in the direction sought with a large enough effect; inconclusive = small, poorly fitted or top-dose-only effect, or another doubt; inactive = no such curve, though single readings can be large; an effect the other way counts as inactive or inconclusive.
SMILES,NIH3T3 tox,HEK293 tox,NPR1 antag,Luciferase inh,NPR1 antag cnf,NPR2 antag,FLuc inh counter,GloSensor cGMP
CC(C)c1ccc(NC(=O)C2CCN(c3cc(C(F)(F)F)ncn3)CC2)cc1,?,?,7.08µM,i,7.69µM,8.62µM,i,4.85µM
Cc1ccsc1C(=O)N1CCC2(CC1)N=C(c1cccc(Br)c1)NO2,?,?,12.6µM,i,27.3µM,?,i,27.3µM
Cc1nn(Cc2ccccc2)c(C)c1[C@@H]1C=C[C@@H](NS(=O)(=O)c2cccs2)C1,?,?,?,i,?,?,i,?
Cc1ccc(C(=O)NC(C(=O)N2CCCCC2)C2CCN(S(=O)(=O)C(C)C)CC2)cc1 (centres undefined),i,i,i,i,nt,nt,nt,nt
O=C(Nc1ccc(Cl)cc1)N1Cc2[nH]cnc2C[C@H]1c1nc(-c2ccccc2)no1,32µM,79µM,i,i,?,?,?,i
O=S(=O)(N[C@H]1CO[C@H]2[C@@H]1OC[C@@H]2Nc1nccc(-c2ccc3c(c2)OCO3)n1)c1ccc2ccccc2c1,i,?,13µM,i,24µM,?,i,?
Cc1nc(CN2C(=O)OC3(CCN(Cc4c[nH]c5ccccc45)CC3)C2(C)c2ccccc2)cs1 (centres undefined),20µM,?,i,i,?,?,i,i
COc1cccc(-c2ccc(C(=O)O)cc2)c1,i,i,nt,nt,nt,nt,nt,nt
O=C(c1ccc(F)cc1)N1CCc2nc(-c3ccccc3)nc(-c3ccc(Cl)cc3)c2C1,?,?,i,i,nt,nt,nt,nt
O=C(NCc1c[nH]c(=O)[nH]c1=O)C1CCN(Cc2ccco2)CC1,i,i,i,i,nt,nt,nt,nt
O=C1COc2ccc(N3CCCC3)nc2CN1Cc1ccc(C(F)(F)F)cc1,?,79.4µM,?,i,39.6µM,?,i,?
C=CCN1C[C@H]2COc3cc(OC)ccc3[C@H]2N(C(=O)CCCCC)CCC1=O,?,i,nt,nt,nt,nt,nt,nt
O=C(NC1CCN(c2ccc3nnc(-c4ccccc4)n3n2)CC1)c1ccccc1,i,?,nt,nt,nt,nt,nt,nt
Brc1ccc(CN2CCC(c3nc4ccncc4[nH]3)C2)cc1 (centres undefined),?,?,11µM,i,24µM,22µM,i,?
FC(F)(F)c1ccc(N2C3CCC2CN(Cc2cccs2)C3)cc1,?,?,nt,nt,24µM,21µM,i,17µM
O=C(NCc1ccnc2[nH]ccc12)c1cccc(Cl)c1,?,i,i,?,nt,nt,nt,nt
COc1ccc(C(=O)N2CCC3(CC2)N=C(c2cccc(Br)c2)NO3)cc1F,?,?,?,i,?,?,i,27.3µM
O=C(Cc1ccc(Br)cc1)N1CCCN(C(=O)C2CC2)c2ccccc21,?,?,i,i,nt,nt,nt,nt
CC(C)n1cnnc1-c1nn(C)c2c1CN(C(=O)Cc1c[nH]c3ccccc13)CC2,i,?,i,i,nt,nt,nt,nt
COC(=O)CNC(=O)C1CCN(c2nccc(Nc3ccccc3OC)n2)CC1,i,i,nt,nt,nt,nt,nt,nt
Cc1cc(C(=O)N2CCC3(CC2)CC(N(Cc2ccc(F)cc2)C2CC2)CCO3)n(C)n1 (centres undefined),?,?,?,i,27µM,?,i,27µM
O=C(c1ccccc1Cl)N1CCCC(C(=O)N2CCC(c3nc4ccncc4[nH]3)CC2)C1 (centres undefined),i,i,nt,nt,nt,nt,nt,nt
O=C(NC[C@H]1Cn2c(-c3ccc4c(c3)OCCO4)cnc2CO1)Nc1ccccc1,89µM,100µM,?,i,?,?,i,i
Cc1ccc(-c2noc([C@@H]3C[C@H](NC(=O)CC(C)(C)C)CN3C)n2)cc1,?,89µM,35µM,i,?,?,i,?
O=C(NC1CCCc2c1[nH]c1ccccc21)c1cccs1 (centres undefined),?,?,i,i,nt,nt,nt,nt
SMILES,NIH3T3 tox,HEK293 tox,NPR1 antag,Luciferase inh,NPR1 antag cnf,NPR2 antag,FLuc inh counter,GloSensor cGMP
Cc1nn2c(c1-c1ccccc1[S+](C)(=O)[O-])N(CCC(C)C)CCC2,?,?,11.2µM,i,3.14µM,8.86µM,i,3.14µM
CC(C)=CCC1(CO)CCCN(Cc2csc(C)n2)C1 (centres undefined),i,?,i,i,nt,nt,nt,nt
COc1ccc(-c2noc([C@@H]3C[C@H](NS(=O)(=O)c4ccc5ccccc5c4)CN3C)n2)cc1,?,?,20µM,i,24µM,24µM,?,19µM
Cc1ccc(SCCN(C)c2cc(C3CC(O)C3)nc(N)n2)cc1 (centres undefined),?,28µM,13µM,i,24µM,22µM,i,22µM
O=c1n(-c2ccncc2)nc2n1CCN(Cc1ccc(C(F)(F)F)cc1)C2,?,13µM,16µM,i,15µM,17µM,i,12µM
c1ccc(Nc2cc3c(cn2)CN(Cc2c[nH]c4ccccc24)CCN3)cc1,25.1µM,?,?,i,11.1µM,6.27µM,i,?
CCN1c2cc(C(=O)Nc3ccc(C)cc3)ccc2C(=O)N2CCCC21 (centres undefined),i,i,i,i,nt,nt,nt,nt
CC(C)Cc1cn(CC2CCCN(C(=O)c3n[nH]c4c3CCCC4)C2)nn1 (centres undefined),?,?,14.1µM,i,19.3µM,17.2µM,?,15.3µM
CN(Cc1cccc(C(F)(F)F)c1)C(=O)C1CCCC1,i,i,i,i,nt,nt,nt,nt
O=c1[nH]c(C2CCCN(Cc3cccc(Cl)c3)C2)nc2ccc(F)cc12 (centres undefined),?,?,i,i,nt,nt,nt,nt
O=C(NCc1cccc(F)c1)c1cnc2c(c1)N(Cc1ccccc1)CCC2,?,?,i,i,nt,nt,nt,nt
Cc1c(CN(C)c2cc(C3CC(O)C3)nc(N)n2)[nH]c2ccccc12 (centres undefined),?,i,0.63µM,i,0.43µM,0.86µM,i,0.43µM
